# Experimental data: PubChem BioAssay AID1508601 (ICCB-Longwood Screening Facility, Harvard Medical School, 2020)
# Where “and” joins values, the source holds several entries; their conditions need not be identical. Equal entries are not always repeated. Screen size: about 5,700 compounds; about 85 (1%) were called active. Cut-off read from the data, not from the text of the source: active = p53-positive nuclei above about 36% (passing the limit was not always enough); inactive = the rest. The list comes from a sample in which actives are over-represented; it also holds similar structures and randomly drawn compounds. Where a structure was tested more than once in an assay, its records may differ in their call.
# What was measured:
# [1] = nuclear p53 accumulation, HPV+ cells – imaging, p53-positive nuclei imaging, 24 h, 48 h (AID 1508601); conditions: 24/48 h
# [2] = target: Cellular tumor antigen p53 (Homo sapiens) (UniProt P04637); experiment: as above; conditions: 24/48 h, stronger effect = higher value
# [3] = measured here: cell number at 24 h, Library stock concentration: 3.33 mM
# [4] = measured here: cell number at 48 h, Library stock concentration: 3.33 mM
# [5] = Library stock concentration: 3.33 mM
# [6] = measured here: p53 positive nuclei at 24 h, Library stock concentration: 3.33 mM
# [7] = measured here: cell number at 24 h, Library stock concentration: 10 mM
# [8] = measured here: cell number at 48 h, Library stock concentration: 10 mM
# [9] = Library stock concentration: 10 mM
# [10] = measured here: p53 positive nuclei at 24 h, Library stock concentration: 10 mM
# [11] = measured here: cell number at 24 h, concentration not given here
# [12] = measured here: cell number at 48 h, concentration not given here
# [13] = measured here: p53 positive nuclei at 24 h, concentration not given here
# Cellular tumor antigen p53 (Homo sapiens), sequence (P04637 whole entry, looked up): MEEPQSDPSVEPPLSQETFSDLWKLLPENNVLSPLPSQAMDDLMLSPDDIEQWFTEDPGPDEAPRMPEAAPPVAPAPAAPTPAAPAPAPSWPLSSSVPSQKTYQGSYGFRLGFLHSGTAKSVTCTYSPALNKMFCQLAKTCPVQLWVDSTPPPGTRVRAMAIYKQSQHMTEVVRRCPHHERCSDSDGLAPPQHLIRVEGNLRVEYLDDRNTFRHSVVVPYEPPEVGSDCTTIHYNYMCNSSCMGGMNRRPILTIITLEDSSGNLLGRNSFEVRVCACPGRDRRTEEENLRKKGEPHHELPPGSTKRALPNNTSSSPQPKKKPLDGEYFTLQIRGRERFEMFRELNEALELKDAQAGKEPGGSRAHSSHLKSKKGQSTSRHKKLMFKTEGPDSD
structure (smiles),measurement,setting,value
COc1ccc(F)c(F)c1C(=O)c1cnc(NC2CCN(S(C)(=O)=O)CC2)nc1N,"nuclei count, normalised",[1]; [3],43.7%
same,"nuclei count, normalised",[1]; [4],27.7%
same,"p53-positive nuclei, normalised",[2]; [5],67.1% (active)
same,"p53-positive nuclei, normalised",[2]; [6],73.8%
Cc1cc(OCCCS(C)(=O)=O)cc(C)c1-c1cccc(COc2ccc3c(c2)OCC3CC(=O)O)c1 (stereo not given),"nuclei count, normalised","[1]; measured here: cell number at 24 h, Library stock concentration: 46 uM",101%
same,"nuclei count, normalised","[1]; measured here: cell number at 24 h, Library stock concentration: 278 uM",107%
same,"nuclei count, normalised","[1]; measured here: cell number at 24 h, Library stock concentration: 1.67 mM",104%
same,"nuclei count, normalised",[1]; [3],125%
same,"nuclei count, normalised",[1]; [7],103%
same,"nuclei count, normalised","[1]; measured here: cell number at 48 h, Library stock concentration: 46 uM",105%
same,"nuclei count, normalised","[1]; measured here: cell number at 48 h, Library stock concentration: 278 uM",104%
same,"nuclei count, normalised","[1]; measured here: cell number at 48 h, Library stock concentration: 1.67 mM",104%
same,"nuclei count, normalised",[1]; [4],119%
same,"nuclei count, normalised",[1]; [8],103%
same,"p53-positive nuclei, normalised",[2]; Library stock concentration: 46 uM,-0.0206% (inactive)
same,"p53-positive nuclei, normalised",[2]; Library stock concentration: 278 uM,-0.0568% (inactive)
same,"p53-positive nuclei, normalised",[2]; Library stock concentration: 1.67 mM,-0.0557% (inactive)
same,"p53-positive nuclei, normalised",[2]; [5],-0.149% (inactive)
same,"p53-positive nuclei, normalised",[2]; [9],0.322% (inactive)
same,"p53-positive nuclei, normalised","[2]; measured here: p53 positive nuclei at 24 h, Library stock concentration: 46 uM",-0.152%
same,"p53-positive nuclei, normalised","[2]; measured here: p53 positive nuclei at 24 h, Library stock concentration: 278 uM",0.151%
same,"p53-positive nuclei, normalised","[2]; measured here: p53 positive nuclei at 24 h, Library stock concentration: 1.67 mM",-0.156%
same,"p53-positive nuclei, normalised",[2]; [6],-0.546%
same,"p53-positive nuclei, normalised",[2]; [10],-0.0299%
O=C(O)/C=C/CCCCCCCCC(=O)O,"nuclei count, normalised",[1]; [11],111%
same,"nuclei count, normalised",[1]; [12],107%
same,"p53-positive nuclei, normalised",[2]; concentration not given here,0.0752% (inactive)
same,"p53-positive nuclei, normalised",[2]; [13],0.0107%
C=C1C(=O)OC(CCCCCCCC)C1C(=O)O (stereo not given),"nuclei count, normalised","[1]; measured here: cell number at 24 h, Library stock concentration: 500 nM",115%
same,"nuclei count, normalised","[1]; measured here: cell number at 24 h, Library stock concentration: 1.5 uM",107%
same,"nuclei count, normalised","[1]; measured here: cell number at 24 h, Library stock concentration: 4.6 uM",111%
same,"nuclei count, normalised","[1]; measured here: cell number at 24 h, Library stock concentration: 13.7 uM",112%
same,"nuclei count, normalised","[1]; measured here: cell number at 24 h, Library stock concentration: 41 uM",108%
same,"nuclei count, normalised","[1]; measured here: cell number at 24 h, Library stock concentration: 123 uM",110%
same,"nuclei count, normalised","[1]; measured here: cell number at 24 h, Library stock concentration: 370 uM",116%
same,"nuclei count, normalised","[1]; measured here: cell number at 24 h, Library stock concentration: 1.111 mM",116%
same,"nuclei count, normalised","[1]; measured here: cell number at 24 h, Library stock concentration: 3.333 mM",114%
same,"nuclei count, normalised",[1]; [7],106%
same,"nuclei count, normalised","[1]; measured here: cell number at 48 h, Library stock concentration: 500 nM",112%
same,"nuclei count, normalised","[1]; measured here: cell number at 48 h, Library stock concentration: 1.5 uM",108%
same,"nuclei count, normalised","[1]; measured here: cell number at 48 h, Library stock concentration: 4.6 uM",109%
same,"nuclei count, normalised","[1]; measured here: cell number at 48 h, Library stock concentration: 13.7 uM",110%
same,"nuclei count, normalised","[1]; measured here: cell number at 48 h, Library stock concentration: 41 uM",105%
same,"nuclei count, normalised","[1]; measured here: cell number at 48 h, Library stock concentration: 123 uM",108%
same,"nuclei count, normalised","[1]; measured here: cell number at 48 h, Library stock concentration: 370 uM",116%
same,"nuclei count, normalised","[1]; measured here: cell number at 48 h, Library stock concentration: 1.111 mM",114%
same,"nuclei count, normalised","[1]; measured here: cell number at 48 h, Library stock concentration: 3.333 mM",112%
same,"nuclei count, normalised",[1]; [8],107%
same,"p53-positive nuclei, normalised",[2]; Library stock concentration: 500 nM,0.247% (inactive)
same,"p53-positive nuclei, normalised",[2]; Library stock concentration: 1.5 uM,-0.0382% (inactive)
same,"p53-positive nuclei, normalised",[2]; Library stock concentration: 4.6 uM,-0.0805% (inactive)
same,"p53-positive nuclei, normalised",[2]; Library stock concentration: 13.7 uM,-0.0825% (inactive)
same,"p53-positive nuclei, normalised",[2]; Library stock concentration: 41 uM,0.00899% (inactive)
same,"p53-positive nuclei, normalised",[2]; Library stock concentration: 123 uM,-0.155% (inactive)
same,"p53-positive nuclei, normalised",[2]; Library stock concentration: 370 uM,0.0153% (inactive)
same,"p53-positive nuclei, normalised",[2]; Library stock concentration: 1.111 mM,-0.0515% (inactive)
same,"p53-positive nuclei, normalised",[2]; Library stock concentration: 3.333 mM,0.104% (inactive)
same,"p53-positive nuclei, normalised",[2]; [9],0.0835% (inactive)
same,"p53-positive nuclei, normalised","[2]; measured here: p53 positive nuclei at 24 h, Library stock concentration: 500 nM",-0.115%
same,"p53-positive nuclei, normalised","[2]; measured here: p53 positive nuclei at 24 h, Library stock concentration: 1.5 uM",0.12%
same,"p53-positive nuclei, normalised","[2]; measured here: p53 positive nuclei at 24 h, Library stock concentration: 4.6 uM",-0.0584%
same,"p53-positive nuclei, normalised","[2]; measured here: p53 positive nuclei at 24 h, Library stock concentration: 13.7 uM",-0.0585%
same,"p53-positive nuclei, normalised","[2]; measured here: p53 positive nuclei at 24 h, Library stock concentration: 41 uM",0.0028%
same,"p53-positive nuclei, normalised","[2]; measured here: p53 positive nuclei at 24 h, Library stock concentration: 123 uM",-0.115%
same,"p53-positive nuclei, normalised","[2]; measured here: p53 positive nuclei at 24 h, Library stock concentration: 370 uM",-0.0115%
same,"p53-positive nuclei, normalised","[2]; measured here: p53 positive nuclei at 24 h, Library stock concentration: 1.111 mM",0.0471%
same,"p53-positive nuclei, normalised","[2]; measured here: p53 positive nuclei at 24 h, Library stock concentration: 3.333 mM",0.103%
same,"p53-positive nuclei, normalised",[2]; [10],-0.112%
Cc1ccc(NC(=O)CCCCCC(=O)Nc2ccccc2N)cc1,"nuclei count, normalised",[1]; [11],111%
same,"nuclei count, normalised",[1]; [12],104%
same,"p53-positive nuclei, normalised",[2]; concentration not given here,-0.139% (inactive)
same,"p53-positive nuclei, normalised",[2]; [13],-0.0721%
Nc1ccccc1NC(=O)CCCCCCC(=O)Nc1ccccc1,"nuclei count, normalised",[1]; [11],102%
same,"nuclei count, normalised",[1]; [12],99.7%
same,"p53-positive nuclei, normalised",[2]; concentration not given here,-0.185% (inactive)
same,"p53-positive nuclei, normalised",[2]; [13],-0.135%
O=C(CCCCCCC(=O)Nc1ccccc1)NO,"nuclei count, normalised","[1]; measured here: cell number at 24 h, Library stock concentration: 80 uM",112%
same,"nuclei count, normalised","[1]; measured here: cell number at 24 h, Library stock concentration: 400 uM",108% and 112%
same,"nuclei count, normalised","[1]; measured here: cell number at 24 h, Library stock concentration: 2 mM",91.7% and 119%
same,"nuclei count, normalised",[1]; [3],78.1%
same,"nuclei count, normalised",[1]; [7],48.6% and 60.7%
same,"nuclei count, normalised",[1]; [11],97.6%
same,"nuclei count, normalised","[1]; measured here: cell number at 48 h, Library stock concentration: 80 uM",108% and 95.5%
same,"nuclei count, normalised","[1]; measured here: cell number at 48 h, Library stock concentration: 400 uM",95.7% and 94.9%
same,"nuclei count, normalised","[1]; measured here: cell number at 48 h, Library stock concentration: 2 mM",94.4% and 101%
same,"nuclei count, normalised",[1]; [4],74.5%
same,"nuclei count, normalised",[1]; [8],30.2% and 39.7%
same,"nuclei count, normalised",[1]; [12],95.7%
same,"p53-positive nuclei, normalised",[2]; Library stock concentration: 80 uM,0.114% (inactive) and -0.578% (inactive)
same,"p53-positive nuclei, normalised",[2]; Library stock concentration: 400 uM,-0.0686% (inactive) and -0.456% (inactive)
same,"p53-positive nuclei, normalised",[2]; Library stock concentration: 2 mM,1.4% (inactive) and -0.595% (inactive)
same,"p53-positive nuclei, normalised",[2]; [5],4.65% (inactive)
same,"p53-positive nuclei, normalised",[2]; [9],53.5% (active) and 27.2% (inactive)
same,"p53-positive nuclei, normalised",[2]; concentration not given here,0.0822% (inactive)
same,"p53-positive nuclei, normalised","[2]; measured here: p53 positive nuclei at 24 h, Library stock concentration: 80 uM",0.178% and -0.162%
same,"p53-positive nuclei, normalised","[2]; measured here: p53 positive nuclei at 24 h, Library stock concentration: 400 uM",-0.0144% and -0.0685%
same,"p53-positive nuclei, normalised","[2]; measured here: p53 positive nuclei at 24 h, Library stock concentration: 2 mM",2.42% and 0.0577%
same,"p53-positive nuclei, normalised",[2]; [6],8.5%
same,"p53-positive nuclei, normalised",[2]; [10],65.2% and 32.1%
same,"p53-positive nuclei, normalised",[2]; [13],0.00812%
